Results: PubChem BioAssay (Tox21)
Where “and” joins values, the source holds several entries; their conditions need not be identical. Equal values may be shown once. Results filed as inconclusive are left out. Where a call stands in place of a potency, no number is given. The source holds several records for some structures; these can differ, active in one and inactive in another. Calls of active or inactive are those of the source. Unless noted, calls come from the whole dose curve; as a rule, active = well fitted curve in the direction sought with a large enough effect in the repeat runs; inconclusive = weak or mixed curves; inactive = no such curve, though single readings can be large; an effect the other way counts as inactive or inconclusive.

What was measured:
[1] = qHTS assay to identify small molecule agonists of the RXR signaling pathway - cell viability counter screen (AID 1159529); note: nearly all actives have a fitted effect of over 50% in size; note: potency is the fitted concentration of half-maximal effect;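 for activity change, negative = cytotoxicity: HEK 293T cells carrying an RXR-alpha UAS beta-lactamase reporter; series mostly up to about 77 µM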
Summary of the method: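 Steps: seed RXR-alpha-UAS-bla HEK 293T cells in assay medium containing 2% charcoal-stripped FBS; incubate 5 hr; add compounds in DMSO; incubate 16 hr at 37 C; after the bla read, add CellTiter-Glo and read luminescence at 30 min.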

[2] = qHTS assay to identify small molecule antagonists of the retinoid acid receptor (RAR) signaling pathway - cell viability counter screen (AID 1159551); note: nearly all actives have a fitted effect of over 35% in size; note: potency is the fitted concentration of half-maximal effect
Summary of the method: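 Following overnight attachment, C3RL4 reporter cells received DMSO-dissolved compounds and then retinol (1 uM final). Six hours later at 37 C, ATP content was measured by CellTiter-Glo luminescence.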

[3] = qHTS assay to identify small molecule antagonists of the retinoic acid receptor (RAR) signaling pathway (AID 1159552; note: nearly all actives have a fitted effect of over 50% in size; note: potency is the fitted concentration of half-maximal effect)
Summary of the method: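 Retinol at 1 uM final stimulated RARE-luciferase expression in C3RL4 cells exposed to test compounds for 6 hr at 37 C. Reduced luminescence, read 30 min after detection reagent, indicated pathway antagonism.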

[4] = qHTS assay to identify small molecule agonists of the retinoic acid receptor (RAR) signaling pathway (AID 1159553); note: potency is the fitted concentration of half-maximal effect
Summary of the method: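 Cell line C3RL4, RARE luciferase reporter. Treatment: compounds in DMSO, 6 hr, 37 C, 5% CO2, after overnight plating. Detection: luminescence, 30 min RT after reagent.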

[5] = qHTS assay to identify small molecule antagonists of the estrogen related receptor (ERR) signaling pathway - cell viability counter screen (AID 1224818);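 note: series mostly up to about 46 µM; viability measured after 17.5 h of compound exposure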
Summary of the method: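 Here, ERR cells are plated at 2,000 cells per well, allowed 6 h to attach, and treated with compounds in DMSO for 17.5 h at 37 C. CellTiter-Fluor is then added and fluorescence read after 30 min.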

[6] = qHTS assay to identify small molecule antagonists of the estrogen related receptor (ERR) signaling pathway (AID 1224819;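 note: luminescence from an ERR-driven luciferase reporter measured with One-Glo reagent; series mostly up to about 46 µM; nearly all actives have a fitted effect of over 50% in size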)
Summary of the method: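 LOPAC library screened for antagonism as reduced One-Glo luminescence in ERR reporter cells (2,000/well). Compounds were added after 6 h pre-incubation and left 18 h at 37C; reading followed a 30 min room-temperature reagent step.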

[7] = qHTS assay to identify small molecule agonists of the estrogen related receptor (ERR) signaling pathway (AID 1224820)
Summary of the method: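 ERR reporter cells (NTP line) plated 2,000/well, incubated 6 h at 37 C/5% CO2, then pinned with compounds in DMSO and held 18 h at 37 C. One-Glo added; luminescence read after 30 min at room temperature.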

[8] = system: estrogen-related receptor alpha (ERRalpha) with PGC-1alpha coactivator, human; assay: qHTS assay to identify small molecule antagonists of the estrogen related receptor signaling pathway with the pleiotropic PPARgamma coactivator (PGC) (AID 1224821; calls by dose curve;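 note: series mostly up to about 46 µM; lower luminescence signal means antagonism of PGC/ERR signalling; nearly all actives have a fitted effect of over 50% in size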)
Summary of the method: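 Cells engineered for PGC/ERR signalling (line from NTP) were plated 6 h at 37 C/5% CO2, then exposed to DMSO-dissolved compound for 18 h at 37 C. Luciferase activity was read by One-Glo luminescence after 30 min at room temperature.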

[9] = qHTS assay to identify small molecule antagonists of the estrogen related receptor signaling pathway with the pleiotropic PPARgamma coactivator (PGC) cell viability counter screen (AID 1224822;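 note: series mostly up to about 46 µM; viability read after 17.5 h compound exposure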)
Summary of the method: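 qHTS format, DMSO compound stocks pin-transferred onto PGC/ERR cells 6 h after plating; 17.5 h exposure at 37 C, then CellTiter-Fluor fluorescence.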

[10] = qHTS assay to identify small molecule agonists of the estrogen related receptor signaling pathway with the pleiotropic PPARgamma coactivator (PGC) (AID 1224823)
Summary of the method: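 PGC/ERR reporter cells were seeded, rested 6 h at 37 C/5% CO2, then exposed to compounds in DMSO by pin transfer for 18 h at 37 C. Luciferase activity was read as luminescence after One-Glo reagent and 30 min at room temperature.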

CC(C)(O)CCC(C)(C)O
Potency [1]: inactive | Potency [2]: inactive | Potency [3]: inactive | Potency [4]: inactive

CCCCN(CCO)CCCC
Potency [1]: inactive | Potency [2]: inactive | Potency [3]: inactive | Potency [4]: inactive

CC(C)(C)c1ccccc1
Potency [1]: inactive | Potency [2]: inactive | Potency [3]: inactive | Potency [4]: inactive

CN(C)c1ccc(C(=C2C=CC(=[N+](C)C)C=C2)c2ccccc2)cc1
Potency [1]: 3.47 µM (active) and 2.39 µM (active) and 4.25 µM (active)

BrC1CCC(Br)C(Br)CCC(Br)C(Br)CCC1Br (stereo unspecified)
Potency [1]: 15.4 µM (active) and 18.5 µM (active) | Potency [2]: inactive

CCOc1ccc2c(c1)C(C)=CC(C)(C)N2
Potency [1]: inactive | Potency [2]: inactive | Potency [3]: inactive | Potency [4]: 54.2 µM (active) and 61.1 µM (active)

O=C(Cl)c1cccc(C(=O)Cl)c1
Potency [1]: inactive | Potency [2]: inactive

CCOc1ccccc1C(N)=O
Potency [1]: inactive | Potency [2]: inactive

Oc1c(Cl)cc(Cl)cc1Sc1cc(Cl)cc(Cl)c1O
Potency [1]: 49.1 µM (active) | Potency [2]: inactive | Potency [3]: 30.7 µM (active) and 27.8 µM (active) and 27.3 µM (active) | Potency [4]: inactive

CCC(=O)/C=C/C1C(C)=CCCC1(C)C (stereo unspecified)
Potency [1]: inactive | Potency [2]: inactive

O=C(Nc1ccccc1SSc1ccccc1NC(=O)c1ccccc1)c1ccccc1
Potency [1]: 19.6 µM (active) and 21.9 µM (active) | Potency [2]: inactive | Potency [3]: 15.4 µM (active)

CC(C)(C)NCC(O)COc1ccccc1OCC1CCCO1 (stereo unspecified)
Potency [1]: inactive | Potency [2]: inactive | Potency [3]: inactive | Potency [4]: inactive

CCOC(=O)C(C)C(C)=O (stereo unspecified)
Potency [1]: inactive | Potency [2]: inactive | Potency [3]: inactive | Potency [4]: inactive

O=C1Nc2ccccc2C1(c1ccc(O)cc1)c1ccc(O)cc1
Potency [1]: inactive | Potency [2]: inactive | Potency [3]: 61.1 µM (active) | Potency [4]: inactive

CCCCCCCCCCCCCCCCCl
activity change, negative = cytotoxicity [1]: 6.15% [at 15.8 µM] (inactive) | activity change, negative = cytotoxicity [2]: 4.57% [at 19 µM] (inactive) | activity, negative = inhibition [3]: -10.4% [at 19 µM] (inactive) | Potency [4]: inactive

C=C(C)C1CC=C(C)C(OC(C)=O)C1 (stereo unspecified)
Potency [1]: inactive | Potency [2]: inactive | Potency [3]: inactive | Potency [4]: inactive

CCCN[C@H]1CCc2nc(N)sc2C1
Potency [1]: inactive | Potency [2]: inactive

CC(=O)C1=C(C)[C@@H]2C[C@@]3(C1)[C@H](C)CC[C@H]3C2(C)C
Potency [1]: inactive | Potency [2]: inactive

CC(C)CCCCCCc1ccc(O)cc1
Potency [1]: 5.59 µM (active) and 38.9 µM (active) | Potency [2]: 78.3 µM (active) | Potency [3]: 27.3 µM (active) | Potency [4]: inactive

C=CC(=O)OCCCCCCCC
Potency [1]: inactive | Potency [2]: inactive | Potency [3]: inactive | Potency [4]: inactive

Cc1cccc(O)c1C
Potency [1]: inactive | Potency [2]: inactive | Potency [3]: inactive | Potency [4]: inactive

CC(=O)O[C@]1(C(C)=O)CC[C@H]2[C@@H]3C[C@H](C)C4=CC(=O)CC[C@]4(C)[C@H]3CC[C@@]21C
Potency [1]: inactive | Potency [2]: inactive

CC(C)(C)c1cc(C(C)(C)C)c(O)c(C(C)(C)C)c1
Potency [1]: inactive | Potency [2]: inactive

O=C(O[C@@H]1Cc2c(O)cc(O)cc2O[C@@H]1c1cc(O)c(O)c(O)c1)c1cc(O)c(O)c(O)c1
Potency [1]: inactive | Potency [2]: inactive | Potency [3]: inactive | Potency [4]: inactive

CC(COc1ccccc1)N(CCCl)Cc1ccccc1 (stereo unspecified)
Potency [1]: inactive | Potency [2]: inactive

Cc1occc(=O)c1OC(=O)C(C)C
Potency [1]: inactive | Potency [2]: inactive | Potency [3]: inactive | Potency [4]: inactive

CC[C@H]1CN2CCc3cc(OC)c(OC)cc3[C@@H]2C[C@@H]1C[C@H]1NCCc2cc(OC)c(OC)cc21
Potency [1]: inactive

CCC(CO)(CO)COCC(CC)(CO)CO
Potency [1]: inactive | Potency [2]: inactive | Potency [3]: inactive | Potency [4]: inactive

CCCCOCCOC(=O)c1ccccc1C(=O)OCCOCCCC
Potency [1]: 38.1 µM (active) and inactive | Potency [2]: inactive | Potency [3]: inactive

CC(=O)CC(=O)Nc1ccc2[nH]c(=O)[nH]c2c1
Potency [1]: inactive | Potency [2]: inactive | Potency [3]: inactive | Potency [4]: inactive

O=C1OC2(c3ccc(O)cc3Oc3cc(O)ccc32)c2ccccc21
Potency [1]: inactive | Potency [2]: inactive

CO[Si](OC)(OC)c1ccccc1
Potency [1]: inactive | Potency [2]: inactive | Potency [3]: inactive | Potency [4]: inactive

CCCCCCCCCCCCc1ccccc1O
Potency [1]: 17.2 µM (active) and 19.5 µM (active) | Potency [2]: 61.1 µM (active) | Potency [3]: 47.9 µM (active) and 54.5 µM (active)

COc1cc(C(=S)N2CCOCC2)ccc1O
Potency [1]: inactive | Potency [2]: inactive | Potency [3]: inactive | Potency [4]: inactive

O=Cc1ccc(Cl)cc1
Potency [1]: inactive | Potency [2]: inactive | Potency [3]: inactive | Potency [4]: inactive

Cc1cc(Cc2cc(C)cc(C(C)(C)C)c2O)c(O)c(C(C)(C)C)c1
Potency [1]: 12.4 µM (active) and 21.9 µM (active) | Potency [2]: 54.8 µM (active) and 48.6 µM (active) | Potency [3]: 43.5 µM (active) and 61.1 µM (active)

CC(C)(C)NC(=O)[C@@H]1CN(Cc2cccnc2)CCN1C[C@@H](O)C[C@@H](Cc1ccccc1)C(=O)N[C@H]1c2ccccc2C[C@H]1O
Potency [1]: inactive | Potency [2]: inactive

COc1ccc(Cc2cnc(N)nc2N)cc1OC
Potency [1]: inactive | Potency [2]: inactive | Potency [3]: inactive | Potency [4]: inactive

CCN1CCCC1CNC(=O)c1cc(S(=O)(=O)CC)c(N)cc1OC (stereo unspecified)
Potency [1]: inactive | Potency [2]: inactive | Potency [3]: inactive | Potency [4]: inactive | Potency [5]: inactive | Potency [6]: inactive | outcome [7]: inactive | Potency [8]: inactive | Potency [9]: inactive | outcome [10]: inactive

O=C(O)c1cn(-c2ccc(F)cc2)c2cc(N3CCNCC3)c(F)cc2c1=O
Potency [1]: inactive | Potency [2]: inactive | Potency [3]: inactive | Potency [4]: inactive

CC(=O)CC(C)=O
Potency [1]: inactive | Potency [2]: inactive | Potency [4]: inactive

CCCC(=O)c1ccccc1
Potency [1]: inactive | Potency [2]: inactive | Potency [3]: inactive | Potency [4]: inactive
